Measured values from PubChem BioAssay AID1259418 (Broad Institute, 2018).
In all, about 3,400 compounds went through this assay and about 840 (25%) were called active. Inconclusive results (about 11%) are left out. A selection follows. Results with a measured potency or affinity are listed apart. Values without a mark were called inactive.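 The calls were made as follows: active = fitted half-maximal concentration of signal decrease at or below twice the sample's top tested concentration; inconclusive = flat curve between -70 and -30 percent, or poor fit; inactive = flat within 30 percent, signal rise, or potency above limit.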

experiment: inhibitors of Toxoplasma growth in IFN-γ-primed HeLa – cell-based, ME49Luc, luciferase, 72 h, dose response (AID 1259418); settings: T. gondii ME49Luc in IFN-y HeLa, active compounds read low, -100% = high-dose IFN-γ control wells; at 19.5 µM unless noted

| Structure (SMILES) | max activity |
| --- | --- |
| O=C(CCC1Nc2c3ccccc3nc(=S)n2C1=O)NC1CC1 (stereo unspecified) | -17.9% [at 1.35 µM] |
| C/C=C/c1ccc([C@H]2[C@@H](C#N)N(C(=O)NC3CCCCC3)[C@H]2CO)cc1 | -14% [at 2.35 µM] |
| COc1cccc(-c2ccc(C3[C@H]4CNC[C@@H]3N4C(=O)NC3CCCCC3)cc2)c1 (stereo partly specified) | 32.8% [at 10 µM] |
| COc1ccc(N2CCN(c3nc(-c4ccc(Cl)cc4)nc4ccccc34)CC2)cc1 | 25.6% |
| CCOC(=O)C1CCN(C(=O)c2ccc(-c3csc(CC)n3)cc2)CC1 | 201% [at 10 µM] |
| N#Cc1ccc(-c2ccc(C3[C@@H]4CN(S(=O)(=O)c5ccc(F)cc5)C[C@H]3N4)cc2)cc1 (stereo partly specified) | 13.9% |
| COc1ccccc1-c1ccc(C2[C@H]3CNC[C@@H]2N3S(=O)(=O)c2ccc(F)cc2)cc1 (stereo partly specified) | 43.5% |
| Cn1cnc(S(=O)(=O)N2C[C@@H]3N[C@H](C2)C3c2ccc(-c3ccccc3F)cc2)c1 (stereo partly specified) | 25.3% [at 10 µM] |
| C/C=C/c1ccc(C2[C@H]3CNC[C@@H]2N3S(=O)(=O)c2ccccc2C)cc1 (stereo partly specified) | 50.4% |
| CCOc1ccc(-c2nc3c(s2)CN(S(=O)(=O)Cc2ccccc2)CC3)cc1 | -19.9% [at 0.16 µM] |
| COc1cccc(-c2ccc(C3[C@H]4CNC[C@@H]3N4CC3CCCCC3)cc2)c1 (stereo partly specified) | 25.6% [at 10 µM] |
| NC(=O)C1(N2CCCCC2)CCN(c2ncc(NC(=O)c3ccc(Cl)cc3)cc2C(=O)O)CC1 | -11.3% [at 10 µM] |
| Cc1ccc(-c2nc(CSc3nc4c(c(=O)[nH]3)CN(C(C)C)CC4)c(C)o2)cc1 | -15.7% |
| Cc1ccc(C)c(-c2coc(-c3ccc(NC(=O)Nc4ccc(F)cc4F)cc3)n2)c1 | -11.8% [at 2.6 µM] |
| COc1ccc(CNC(=O)CC2Nc3c4ccccc4nc(=S)n3C2=O)cc1 (stereo unspecified) | 22.9% [at 0.16 µM] |
| CCc1ccc(-c2noc(-c3nnn(Cc4nc(-c5ccc(OC)cc5)oc4C)c3C)n2)cc1 | -11.2% [at 1.35 µM] |
| CCc1nc(OCC(=O)Nc2c(C)cccc2C)c2ccccc2n1 | 19.2% [at 0.35 µM] |
| Cc1ccc(C2=NC3(CCN(CC(=O)Nc4cccc(C)c4)CC3)NC2=O)cc1 | -9.18% [at 5 µM] |
| CCOc1cccc(-c2noc(-c3nnn(Cc4nc(-c5ccccc5OC)oc4C)c3C)n2)c1 | 5.65% [at 0.35 µM] |
| CCOC(=O)c1nn(Cc2ccccc2)c2c1CN(C(=O)CN1CC(c3ccccc3)CC1=O)CC2 (stereo unspecified) | -5.83% [at 0.038 µM] |
| Cc1ccc2c(c1C)-n1cccc1C1(CCN(C(=O)COc3ccccc3)CC1)N2 | -7.11% [at 2.6 µM] |
| Nc1ccc(S(=O)(=O)NC(=O)c2ccccc2)cc1 | -6.84% [at 5 µM] |
| COc1cccc(CN2CCc3nc(SCc4nc(-c5ccc(C)cc5)oc4C)[nH]c(=O)c3C2)c1 | 42.8% |
| Cc1ccc(-c2coc(-c3ccc(NC(=O)C(C)(C)C)cc3)n2)c(C)c1 | 40.9% |
| CCc1ccccc1NC(=O)CN1CCC2(CC1)N=C(c1ccc(F)cc1)C(=O)N2 | -11.7% [at 0.35 µM] |
| CCc1nc(OCC(=O)Nc2cc(Cl)ccc2Cl)c2ccccc2n1 | 24.4% [at 2.6 µM] |

| Structure (SMILES) | max activity |
| --- | --- |
| CCc1nc(OCC(=O)Nc2ccc(C)cc2Cl)c2ccccc2n1 | 18.6% [at 0.68 µM] |
| CCc1nc(OCC(=O)NCc2ccc(F)cc2)c2ccccc2n1 | -17.9% [at 0.68 µM] |
| CCc1ccc(NC(=O)COc2nc(CC)nc3ccccc23)cc1 | -19.6% [at 1.35 µM] |
| Cc1nc(OCC(=O)Nc2ccc(C)c(F)c2)c2ccccc2n1 | 21.5% [at 10 µM] |
| CCc1nc(OCC(=O)Nc2ccc(C)c(C)c2)c2ccccc2n1 | 17.1% [at 0.35 µM] |
| CCc1nc(OCC(=O)Nc2ccc(C)cc2)c2ccccc2n1 | 32.4% |
| CCc1nc(OCC(=O)NCc2ccc(C)cc2)c2ccccc2n1 | 13.9% |
| Cc1cccc(-c2nc(Cn3nnc(-c4nc(-c5ccccc5Cl)no4)c3C)c(C)o2)c1 | 15.3% [at 10 µM] |
| CCc1ccccc1NC(=O)Nc1ccc(-c2nc(-c3ccccc3)co2)cc1 | 13.1% [at 5 µM] |
| Cc1nc(-c2ccc(F)cc2)sc1-c1ccc(SCc2ccc(Cl)cc2)nn1 | -5.59% [at 1.35 µM] |
| COc1cccc(C(=O)Nc2ccc(-c3nc(-c4ccc(C)cc4C)co3)cc2)c1 | 37.5% |
| Cc1ccc(C)c(-c2coc(-c3ccc(NC(=O)C(C)C)cc3)n2)c1 | 14.2% |
| COc1ccccc1-c1nc(Cn2nnc(-c3nc(-c4ccc(OC(C)C)cc4)no3)c2C)c(C)o1 | -5.67% [at 1.35 µM] |
| COc1cccc(-c2nc3c(s2)CN(C(=O)Nc2ccc(OC)cc2OC)CC3)c1 | 52.4% |
| CC(C)OCCCNC(=O)CC1Nc2c3ccccc3nc(=S)n2C1=O (stereo unspecified) | 19.5% [at 0.16 µM] |
| CCOc1ccc(-c2nc3c(s2)CN(S(=O)(=O)c2ccc(F)cc2)CC3)cc1 | 36.2% |
| CCN(C(=O)COc1nc(C)nc2ccccc12)c1ccccc1 | 18.8% [at 0.68 µM] |
| CCc1nc(OCC(=O)N(CC)c2ccccc2)c2ccccc2n1 | 9.96% [at 10 µM] |
| CSc1ccc(-c2noc(-c3nnn(Cc4nc(-c5cccc(Cl)c5)oc4C)c3C)n2)cc1 | 12.2% [at 0.16 µM] |
| Cc1ccc(NC(=O)CN2CCC3(CC2)N=C(c2ccc(Cl)cc2)C(=O)N3)cc1C | -6.27% [at 0.68 µM] |
| COc1ccc(-c2nc3c(s2)CN(S(=O)(=O)c2ccc(Cl)cc2)CC3)cc1 | 8.74% |
| COc1ccc(-c2nc(Cn3c(=O)c4cccnc4n(-c4ccccc4)c3=O)c(C)o2)cc1 | -4.3% [at 2.6 µM] |
| CCc1c(C)sc2c1CCN(Cc1nc(-c3ccc(C)cc3)oc1C)C2c1ccccc1 (stereo unspecified) | 11.6% |
| Cc1oc(-c2ccccc2)nc1Cn1nnc(-c2nc(-c3ccccc3Cl)no2)c1C | 7.39% |
| COC(=O)c1cccc(NC(=O)Nc2ccc(-c3nc(-c4ccccc4)co3)cc2)c1 | 9.82% |
| COc1cccc(C(=O)N2CCC3(CC2)Nc2ccc(C)c(C)c2-n2cccc23)c1 | -8.8% [at 0.16 µM] |

| Structure (SMILES) | max activity |
| --- | --- |
| CN(C[C@H]1[C@H](c2ccccc2)[C@@H](CO)N1CC1CC1)C(=O)c1ccc(F)cc1 | 49.7% |
| O=C(C1CCC1)N1CC(=O)N2[C@H](CO)[C@H](c3ccc(Br)cc3)[C@H]2C1 | 54.7% |
| CN(C)CC(=O)N1C[C@@H]2N[C@H](C1)C2c1ccc(-c2ccccc2F)cc1 (stereo partly specified) | 5.96% [at 10 µM] |
| CCc1nc(OCC(=O)Nc2cccc(Cl)c2)c2ccccc2n1 | 20.4% [at 0.16 µM] |
| CCOc1ccc(-c2nc3c(s2)CN(S(=O)(=O)c2cccc(Cl)c2C)CC3)cc1 | 15.9% [at 10 µM] |
| Cc1ccc(C)c(-c2coc(-c3ccc(NC(=O)NCc4ccco4)cc3)n2)c1 | -45.2% [at 1.35 µM] |
| Cc1nc(CCNC(=O)C2CCN(C(=O)c3ccc(Cl)cc3)CC2)cs1 | -28.7% |
| Cc1nc(CCNC(=O)C2CCN(C(=O)c3cccc(F)c3)CC2)cs1 | -15.3% |
| Cc1nc(CCNC(=O)C2CCN(C(=O)c3ccc(F)cc3)CC2)cs1 | 11.3% [at 2.6 µM] |
| COc1cccc(C(=O)N2CCC(C(=O)NCCc3csc(C)n3)CC2)c1 | -13.8% [at 0.16 µM] |
| CCCNC(=O)C[C@H]1CC[C@@H]2[C@H](COC[C@H](O)CN2C(=O)Nc2ccc(Cl)c(Cl)c2)O1 | 33.9% |
| O=C(C[C@H]1CC[C@H]2[C@@H](COC[C@@H](O)CN2C(=O)c2cc(Cl)cc(Cl)c2)O1)N1CCc2ccccc2C1 | 26.3% [at 10 µM] |
| CCOc1ccc(-c2nc3c(s2)CN(S(=O)(=O)c2ccc(F)cc2F)CC3)cc1 | 95.1% |
| Clc1ccc(-c2nc(NCc3cccs3)c3ccccc3n2)cc1 | 13.5% [at 0.35 µM] |
| CCc1nc(OCC(=O)Nc2ccc(Br)cc2F)c2ccccc2n1 | 35.6% [at 0.68 µM] |
| O=S(=O)(c1ccc(F)cc1)N1CCCCN2[C@H](C1)[C@H](c1ccc(-c3cncnc3)cc1)[C@@H]2CO | 22.1% [at 10 µM] |
| CCOC(=O)Cc1ccc(NC(=O)Nc2ccc(-c3nc(-c4ccc(C)cc4C)co3)cc2)cc1 | 11.1% |
| Cc1ccc(-c2nc(Cn3nnc(-c4nc(-c5ccc(Cl)cc5)no4)c3C)c(C)o2)cc1 | -14.4% [at 0.68 µM] |
| Cc1cccc(C2=NC3(CCN(CC(=O)Nc4ccc(F)cc4F)CC3)NC2=O)c1 | -4.98% [at 0.68 µM] |
| COc1cccc(CC(=O)Nc2ccc(-c3nc(-c4ccc(C)cc4C)co3)cc2)c1 | -8.08% [at 1.35 µM] |
| CCn1cc(CN2CCCC2c2cc(C(C)C)on2)c2ccccc21 (stereo unspecified) | 8.42% [at 0.16 µM] |
| CCOC(=O)Cn1cc(CN2CCCC2c2c(C)noc2CC)c2ccccc21 (stereo unspecified) | 12.1% [at 0.16 µM] |
| CCn1cc(CN2CCCC2c2cc(C(C)C)no2)c2cc(OC)ccc21 (stereo unspecified) | 5.61% [at 0.16 µM] |
| COC(=O)Cn1cc(CN2CCCC2c2cc(C(C)C)no2)c2cc(OC)ccc21 (stereo unspecified) | 18.8% [at 0.35 µM] |
